Here are results for 34 molecules from PubChem BioAssay (NCATS).

Records with an inconclusive call do not appear. A number with no mark means an inactive call. The source made the active and inactive calls. Calls follow the shape of the dose curve; as a rule, active = well fitted curve in the direction sought with a large enough effect; inconclusive = small, poorly fitted or top-dose-only effect, or another doubt; inactive = no such curve, though single readings can be large or run the other way.

Sequence of Protein phosphatase 1D (Homo sapiens) (O15297 whole entry, looked up): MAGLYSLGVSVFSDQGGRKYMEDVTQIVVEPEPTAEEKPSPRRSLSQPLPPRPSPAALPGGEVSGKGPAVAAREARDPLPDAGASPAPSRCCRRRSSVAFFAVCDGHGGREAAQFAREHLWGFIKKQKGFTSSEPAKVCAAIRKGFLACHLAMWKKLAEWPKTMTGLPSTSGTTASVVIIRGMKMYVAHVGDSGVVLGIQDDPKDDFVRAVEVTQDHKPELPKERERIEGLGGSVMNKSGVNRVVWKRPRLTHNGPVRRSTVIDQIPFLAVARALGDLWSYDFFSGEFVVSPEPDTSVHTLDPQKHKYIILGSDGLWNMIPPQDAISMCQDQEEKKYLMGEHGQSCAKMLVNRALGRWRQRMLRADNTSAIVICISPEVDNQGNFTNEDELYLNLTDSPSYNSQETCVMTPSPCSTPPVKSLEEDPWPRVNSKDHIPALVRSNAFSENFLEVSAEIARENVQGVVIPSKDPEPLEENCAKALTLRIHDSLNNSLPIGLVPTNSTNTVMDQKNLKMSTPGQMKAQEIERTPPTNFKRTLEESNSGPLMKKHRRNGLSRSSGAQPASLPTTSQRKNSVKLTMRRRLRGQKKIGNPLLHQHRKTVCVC

The experiment has as its target Protein phosphatase 1D (Homo sapiens) (UniProt O15297). Kind of experiment: Rhodamine-PBP qHTS Assay for Modulators of WT P53-Induced Phosphatase 1 (WIP1) (AID 1347425). Also: % of control where 0% means no effect. The settings on record: recombinant WIP1, Rhodamine-PBP phosphate fluorescence, real-time; series mostly up to 57.5 µM; activity change, negative = inhibition: at the top concentration. An outline of the steps:
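Read-out: Rhodamine-PBP fluorescence (ex 525/em 598 nm) for released Pi, read each minute for 11 min after adding 10 uM VEPPL-pS-QETFS; signal taken as f1 minus pre-substrate f0. Enzyme 5 nM WIP1 with 1 hr room-temperature compound preincubation.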
Background: In qHTS, concentration-response curves come from the screen itself.
Turning to `C#CCOC(C(=O)OCCN(C)C)(c1ccccc1)c1ccccc1`, the “activity change, negative = inhibition” value was 13%.

As to `CC(C)=CC1C(C(=O)OCc2cccc(Oc3ccccc3)c2)C1(C)C` (centres undefined), the “activity change, negative = inhibition” value is 11.2%.

`c1ccc2c(c1)Nc1ccccc1S2`: the outcome was inactive.

`CCN(CC)CCN1C(=O)CN=C(c2ccccc2F)c2cc(Cl)ccc21`: the “activity change, negative = inhibition” value was 21.6%.

Take `CC1OC(C)OC(C)O1` (centres undefined): the “activity change, negative = inhibition” value was 3.98%.

Take `CCOC(=O)C1(c2ccccc2)CCN(CCC(C#N)(c2ccccc2)c2ccccc2)CC1`: the “activity change, negative = inhibition” value was 15.8%.

Take `CC1NCCOC1c1ccccc1` (centres undefined): the “activity change, negative = inhibition” value is 14.4%.

On to `CO[C@]12CC[C@@]3(C[C@@H]1[C@](C)(O)C(C)(C)C)[C@@H]1Cc4ccc(O)c5c4[C@@]3(CCN1CC1CC1)[C@H]2O5`, for which the “activity change, negative = inhibition” value is 11.7% [at 116 µM].

Turning to `Clc1ccc(CCC(Cn2ccnc2)Sc2c(Cl)cccc2Cl)cc1` (centres undefined), the “activity change, negative = inhibition” value was 16.8%.

Consider `C[C@H]1O[C@@H](O[C@H]2[C@@H](O)C[C@H](O[C@H]3[C@@H](O)C[C@H](O[C@H]4CC[C@@]5(C)[C@H](CC[C@@H]6[C@@H]5CC[C@]5(C)[C@@H](C7=CC(=O)OC7)CC[C@]65O)C4)O[C@@H]3C)O[C@@H]2C)C[C@H](O)[C@@H]1O`, for which the “activity change, negative = inhibition” value is 11.2%.

Consider `CC(C)(N)Cc1ccc(Cl)cc1`, for which the “activity change, negative = inhibition” value was 10.7%.

In the case of `Cc1ccc(-c2nc3ccc(C)cn3c2CC(=O)N(C)C)cc1`, the “activity change, negative = inhibition” value was 10.3%.

In the case of `COc1ccc2c(c1OC)CN1CCc3cc4c(cc3C1C2)OCO4` (centres undefined), the “activity change, negative = inhibition” value is 13%.

Turning to `COc1ccc(C(=O)c2c(C)n(CCN3CCOCC3)c3ccccc23)cc1`, the “activity change, negative = inhibition” value was 31.3%.

For the molecule `CCN(CC)CCOC(=O)C(O)(c1ccccc1)c1ccccc1`, the “activity change, negative = inhibition” value is 6.93%.

As to `CC(C)CC(N(C)C)C1(c2ccc(Cl)cc2)CCC1` (centres undefined), the “activity change, negative = inhibition” value is 14%.

Take `OCCOc1ccccc1`: the “activity change, negative = inhibition” value was 7.14%.

As to `CCN(C(C)=O)c1cccc(-c2ccnc3c(C#N)cnn23)c1`, the “activity change, negative = inhibition” value is 7.36%.

For `C=C1CC[C@@]2(O)[C@H]3Cc4ccc(O)c5c4[C@@]2(CCN3CC2CC2)[C@H]1O5`, the “activity change, negative = inhibition” value is 11.8%.

With `C=C1C[C@@H]2[C@H](CC[C@]3(C)C(=O)CC[C@@H]23)[C@@]2(C)C=CC(=O)C=C12`, the “activity change, negative = inhibition” value was 18.2%.

On to `O=[N+]([O-])c1cc([As](=O)(O)O)ccc1O`, for which the “activity change, negative = inhibition” value was -5.02%.

Consider `CCC(C(N)=O)N1CCCC1=O` (centres undefined), for which the “activity change, negative = inhibition” value is 11.4%.

As for `O=C(NC(O)C(Cl)(Cl)Cl)NC(O)C(Cl)(Cl)Cl` (centres undefined), the “activity change, negative = inhibition” value was -8.44%.

As to `CN1C(=S)CN=C(c2ccccc2)c2cc(Cl)ccc21`, the “activity change, negative = inhibition” value is 8.87%.

For `Clc1cccc(N2CCNCC2)c1`, the “activity change, negative = inhibition” value is 12.7%.

Regarding `CCCC(C)(COC(N)=O)COC(=O)NC(C)C` (centres undefined), the “activity change, negative = inhibition” value was 9.35%.

For `CCC(COC(=O)c1cc(OC)c(OC)c(OC)c1)(c1ccccc1)N(C)C` (centres undefined), the “activity change, negative = inhibition” value is 13.2%.

As for `Oc1ccccc1-c1ccccc1`, the “activity change, negative = inhibition” value is -4.33%.

As to `O=C(O)c1ccc2[nH]cc(CCCCN3CC=C(c4ccccc4)CC3)c2c1`, the “activity change, negative = inhibition” value is -1.83%.

Take `CC[N+](CC)(CC)CC`: the “activity change, negative = inhibition” value was -0.386%.

With `Cc1ccc2c(c1)C1CN(C)CCC1N2` (centres undefined), the “activity change, negative = inhibition” value was 19.5% [at 23.8 µM].

Consider `CCCC1CCCCN1` (centres undefined), for which the “activity change, negative = inhibition” value is 13.7%.

Regarding `CC[N+]1(C)CCCC(OC(=O)C(O)(c2ccccc2)c2ccccc2)C1` (centres undefined), the “activity change, negative = inhibition” value was 12.4%.

On to `CCOP(=S)(OCC)Oc1cc(C)nc(C(C)C)n1`, for which the “activity change, negative = inhibition” value was 11.6%.
